High-throughput results from PubChem BioAssay.
A340 absorber = compound absorbs light at 340 nm. fold change at 10 µM. 65,000 tested, under 10 active. AID 708. compound absorbance at 340 nm, fold over control;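 active = at 10 µM dose, initial 340 nm absorbance at least 2 fold that of control wells; inactive = change under 2 fold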;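 note: initial absorbance extrapolated from kinetic A340 decline of NADH oxidation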
NADH coupling = blocks coupling enzymes of NAD/NADH assays | IC50, µM (series often up to 10 µM), inactives show top-dose inhibition | AID 774 | coupled PK/LDH NADH assays, four targets | 65,000 compounds, 0.02% hits;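 active = single-dose screening hits from any of four coupled enzyme assays that gave an IC50 when retested across doses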;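 note: the DPM-DC format reads NADH fluorescence rather than 340 nm absorbance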
PMK inhibit = blocks S. pneumoniae phosphomevalonate kinase; purified PMK, PK/LDH-coupled NADH absorbance 340 nm; inhibition, % at 10 µM; 65,000 compounds, 0.49% hits; AID 539;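 active = top-ranked compounds by inhibition in the single 10 µM screen, taking a fixed number of the strongest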;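 note: 0% = full reaction with DMSO carrier and 100% = background rate without enzyme reaction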
Autofluor 339 = intrinsic fluorescence of library compounds, ex339/em460 – biochemical, MLSMR library, data from DPM-DC assay, artefact control, profiling panel; compound autofluorescence, ex339/em460 nm, NADH buffer; hits give high values; 1 = no-compound wells, NADH background; 65,000 compounds, 5.5% hits; fluorescence fold increase at 10 µM;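 active = at 10 µM, mean starting fluorescence two-fold or more over control wells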;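 note: signal is the first read of a kinetic run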
DPM-DC inhibit = blocks S. pneumoniae diphosphomevalonate decarboxylase. purified DPM-DC, PK/LDH coupled NADH fluorescence. calls only at 10 µM. 65,000 compounds, 0.49% hits. AID 556;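 active = the 320 compounds with the highest percent inhibition in the single-dose primary screen, excluding strongly autofluorescent ones, cut at about 32% in these data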;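 note: kinetic rate of NADH fluorescence loss reporting ADP formed by the decarboxylase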
MK inhibit = blocks S. pneumoniae mevalonate kinase; purified MK, PK/LDH-coupled NADH absorbance 340 nm; inhibition, % at 10 µM; 65,000 compounds, 0.48% hits;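 active = ranked among the strongest by inhibition in the single 10 µM screen, a fixed top-ranked set picked for dose follow-up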
* = called active by the depositor. Sampled rows, rich in hits. Any-hit rate of the full collection: about 6.5%.

For CNC(=O)c1cc2ccc(OC)cc2oc1=O the results were A340 absorber 1.2, NADH coupling 7%, PMK inhibit 4, Autofluor 339 3.6* and MK inhibit 10.
CCOC(=O)CSC1=Nc2ccccc2C2=NC(CC(=O)NCc3cccs3)C(=O)N12 (stereo unspecified) was read as A340 absorber 1, NADH coupling 3%, PMK inhibit 9, Autofluor 339 1.2, DPM-DC inhibit inactive and MK inhibit 6.
For CCOC(=O)c1c(C)n(OCc2ccccc2)c2ccc3c(no[n+]3[O-])c12 the results were A340 absorber 0.99, NADH coupling 4%, PMK inhibit 6, Autofluor 339 0.98, DPM-DC inhibit active and MK inhibit 7.
`O=C(Nc1ccon1)c1cc(-c2ccccc2)nc2ccccc12` gave A340 absorber 1, NADH coupling 3%, PMK inhibit 10, Autofluor 339 1.2, DPM-DC inhibit inactive and MK inhibit 10.
For CC(=NC1CCCCC1)C1=C(O)c2ccccc2C1=O the results were A340 absorber 1.1, NADH coupling 8%, PMK inhibit 0, Autofluor 339 1.1, DPM-DC inhibit inactive and MK inhibit 0.
Cc1cc(NCCN2CCOCC2)n2ncc(-c3ccccc3)c2n1 was read as A340 absorber 1.1, NADH coupling 6%, PMK inhibit 10, Autofluor 339 1.6, DPM-DC inhibit inactive and MK inhibit 4.
`c1ccc(N=P(c2nc3ccccc3o2)(N2CCOCC2)N2CCOCC2)cc1` gave A340 absorber 0.96, NADH coupling 4%, PMK inhibit 1, Autofluor 339 1, DPM-DC inhibit inactive and MK inhibit 4.
`CCCn1c(SCC(=O)NC(=O)NCc2ccco2)n[nH]c1=O` gave A340 absorber 1, NADH coupling 3%, PMK inhibit 13, Autofluor 339 1, DPM-DC inhibit inactive and MK inhibit 0.
`CCc1c(C)c2ccc(OCC(N)=O)cc2oc1=O` gave A340 absorber 1.2, NADH coupling 1%, PMK inhibit 0, Autofluor 339 3.7* and MK inhibit 1.
For COc1ccc(-c2nc(C#N)c(NC(C)C)o2)cc1 the results were A340 absorber 1.1, NADH coupling 3%, PMK inhibit 6, Autofluor 339 2.3* and MK inhibit 0.
Screening Brc1c(CSc2nncn2-c2ccccc2)nc2ncccn12 returned A340 absorber 1.1, NADH coupling 0%, PMK inhibit 0, Autofluor 339 4* and MK inhibit 0.
Cc1nnc(Oc2ccccc2F)c2ccccc12 was read as A340 absorber 1, NADH coupling 4%, PMK inhibit 8, Autofluor 339 1.1, DPM-DC inhibit inactive and MK inhibit 5.
Screening Nc1ccc(-c2nc3ccc(-c4nc5ccccc5o4)cc3[nH]2)cc1 returned A340 absorber 1.1, NADH coupling 3%, PMK inhibit 5, Autofluor 339 3.7* and MK inhibit 0.
Screening CCOc1ccc2[nH]c(=O)c(CN(CCO)C(=O)c3ccc(Br)cc3)cc2c1 returned A340 absorber 1.1, NADH coupling 19%, PMK inhibit 42*, Autofluor 339 2.6*, DPM-DC inhibit inactive and MK inhibit 1.
For Cc1cccc(NC(=O)c2sc3nc(-c4ccccc4)cn3c2C)n1 the results were A340 absorber 1, NADH coupling 2%, PMK inhibit 5, Autofluor 339 1.2, DPM-DC inhibit inactive and MK inhibit 0.
For COC(=O)c1c(NC(=O)c2ccco2)sc(C(=O)Nc2ccc(F)cc2)c1C the results were A340 absorber 1.1, NADH coupling 4%, PMK inhibit 0, Autofluor 339 3.9* and MK inhibit 7.
Screening CCS(=O)(=O)NCc1csc(C)n1 returned A340 absorber 0.97, NADH coupling 6%, PMK inhibit 13, Autofluor 339 1.1, DPM-DC inhibit inactive and MK inhibit 4.
Screening CCOc1ccc(N(C)S(=O)(=O)c2ccc3[nH]cc(C(=O)NCC4CCCO4)c(=O)c3c2)cc1 (stereo unspecified) returned A340 absorber 1, NADH coupling 1%, PMK inhibit 0, Autofluor 339 1.1, DPM-DC inhibit inactive and MK inhibit 8.
`N#CC1=C(N)S[C@H](C(=O)C23CC4CC(CC(C4)C2)C3)[C@H]1c1ccncc1` gave A340 absorber 0.99, NADH coupling 3%, PMK inhibit 11, Autofluor 339 1, DPM-DC inhibit inactive and MK inhibit 3.
Screening COc1ccc(-c2cn3cc(C)ccc3n2)cc1OC returned A340 absorber 1, NADH coupling 2%, PMK inhibit 0, Autofluor 339 2.5* and MK inhibit 0.
Screening COCCN1Cc2cccc(C(=O)Nc3ccc(S(=O)(=O)N4CCCCCC4)cc3)c2C1=O returned A340 absorber 0.99, NADH coupling 11%, PMK inhibit 22, Autofluor 339 1.4, DPM-DC inhibit inactive and MK inhibit 9.
Cn1c(=O)c2c(nc(N3CCCCCC3)n2Cc2cccc3ccccc23)n(C)c1=O was read as A340 absorber 1, NADH coupling 4%, PMK inhibit 0, Autofluor 339 1, DPM-DC inhibit inactive and MK inhibit 13.
`Cn1cc(C(=O)NCCN2CCN(c3cccc(Cl)c3)CC2)c2c3ccccc3n(C)c2c1=O` gave A340 absorber 1.1, NADH coupling 2%, PMK inhibit 5, Autofluor 339 2*, DPM-DC inhibit inactive and MK inhibit 0.
For Cn1c(C(=O)NCCCN2CCCC2=O)cc2c(=O)n3ccccc3nc21 the results were A340 absorber 1.1, NADH coupling 11%, PMK inhibit 12, Autofluor 339 4.9* and MK inhibit 9.
Screening COC(=O)c1cc(-c2ccc3c(c2)OCO3)nc2ccccc12 returned A340 absorber 1.1, NADH coupling 8%, PMK inhibit 8, Autofluor 339 2.2* and MK inhibit 8.
Screening COC(=O)c1ccc(C(=O)OC)c(NS(=O)(=O)c2ccc(NC(C)=O)cc2)c1 returned A340 absorber 1.1, NADH coupling 3%, PMK inhibit 6, Autofluor 339 2.2* and MK inhibit 0.
Screening Cc1nn(C)c(C)c1NC(=O)CSc1nc(-c2ccccc2F)nc2c1cnn2-c1ccccc1 returned A340 absorber 1, NADH coupling 10%, PMK inhibit 18, Autofluor 339 2.1*, DPM-DC inhibit inactive and MK inhibit 0.
Screening O=c1c2ccccc2sn1-c1ccc(S(=O)(=O)N2CCCCC2)cc1 returned A340 absorber 1, NADH coupling 11%, PMK inhibit 10, Autofluor 339 1, DPM-DC inhibit active and MK inhibit 10.
CCOC(=O)c1cc2c(=O)n3ccccc3nc2n(Cc2ccco2)c1=NC(=O)c1cccnc1 was read as A340 absorber 1, NADH coupling 3%, PMK inhibit 3, Autofluor 339 2.2* and MK inhibit 3.
